# Experimental data published in ChEMBL document CHEMBL3988442, “University of Dundee, Small-Polar-MMV Screening Library” (2021).
# Among all 48,000 compounds or so, about 13,000 (27%) showed an effect of 50% or more. The list shows a part of the results.
# Tested on: Wolbachia pipientis
# Assay: Anti-Wolbachia Cell-Based Screen
# Assay type: functional
# Parameters: scale not given: in the data most compounds retested in dose-response had high values
# Settings: 5 µM
row,SMILES,Percent Effect
1,CC(Cc1ccccc1Br)NC(=O)CCS(C)(=O)=O (configuration not stated),11.71%
2,CCCc1nnc2sc(C3CCN(CC)CC3)nn12,103.4%
3,CCc1nc(CNC(C)Cn2cccn2)cs1 (configuration not stated),2.575%
4,CN(C)C[C@@H]1C[C@@H]2CN(c3ncc(F)cn3)CC[C@@H]2N1C.O=C(O)C(F)(F)F.O=C(O)C(F)(F)F.O=C(O)C(F)(F)F,-18.44%
5,Cc1cccc(-c2ncc(CNC(C)Cc3ncccc3C)cn2)c1 (configuration not stated),-7.429%
6,CC(C)c1cc(N2CCC3(CCN(C)C3)C2)ncn1 (configuration not stated),-5.942%
7,Cc1cccc(-c2ncc(CNC(C)Cc3ccncc3)cn2)c1 (configuration not stated),-2.738%
8,Cc1cc(C(F)(F)F)nc(N2CCN3CCCC3C2)n1 (configuration not stated),105%
9,Cc1cc(CC(=O)N2CCN(CC3CC3)[C@@H]3CS(=O)(=O)C[C@@H]32)ccc1F,7.302%
10,Cc1cnc(N2CC[C@H]3[C@H](C[C@@H](CN(C)C)N3C)C2)nc1.O=C(O)C(F)(F)F.O=C(O)C(F)(F)F.O=C(O)C(F)(F)F,-11.75%
11,O=C(O)C(F)(F)F.c1ccc(NC[C@@H]2CCC[C@@H]3CN(Cc4nccs4)C[C@@H]32)nc1,-15.69%
12,CN(C[C@@H]1CCC[C@@H]2CN(Cc3cccnc3)C[C@@H]21)C1CC1.O=C(O)C(F)(F)F.O=C(O)C(F)(F)F,2.908%
13,COc1ccc(CN2C[C@H]3CCC[C@@H](CN(C)C4CC4)[C@H]3C2)cn1.O=C(O)C(F)(F)F.O=C(O)C(F)(F)F,14.86%
14,CNC(=O)[C@@]12CCCN(c3ncccn3)[C@@H]1CN(C)C2.O=C(O)C(F)(F)F,-0.06284%
15,O=C(O)C(F)(F)F.O=C(O)C(F)(F)F.O=C(O)C(F)(F)F.c1ccc(CN2CCO[C@H]3[C@H](OCCN4CCCC4)CC[C@@H]32)nc1,-22.42%
16,CCN(CC)CCN1CCO[C@H]2[C@@H](OCc3ccncc3)CC[C@@H]21.O=C(O)C(F)(F)F.O=C(O)C(F)(F)F.O=C(O)C(F)(F)F,3.809%
17,CN1CCN(C(=O)Cc2ccc(S(=O)(=O)C(F)F)cc2)CC1,3.1%
18,c1cc(NC2CC3(CCN(Cc4cscn4)C3)C2)ncn1 (configuration not stated),101.6%
19,CN1C(Cn2cccn2)C[C@@H]2CN(Cc3cccnc3)CC[C@@H]21.O=C(O)C(F)(F)F.O=C(O)C(F)(F)F.O=C(O)C(F)(F)F.O=C(O)C(F)(F)F (some centres not stated),103.4%
20,CC(C)NC(=O)N1CCOC2(CNC2)C1,2.797%
21,CC(Cn1ccnc1)NCc1ccc2nonc2c1 (configuration not stated),-7.482%
22,Cc1nc(C)c(C)c(N2CCC3(CCN(C)C3)C2)n1 (configuration not stated),-3%
23,Cc1noc(C)c1CN1CCO[C@H]2CNC[C@H]21.Cl.Cl,-6.613%
24,COc1ccc(CC(=O)N2CCN(Cc3ccco3)C[C@H]2C)cc1OC,147.8%
25,O=C(O)C(F)(F)F.c1cncc(N2CCO[C@H]3CN(CC4CCOC4)C[C@H]32)c1 (some centres not stated),94.42%

row,SMILES,Percent Effect
1,Fc1cnc(N2CCO[C@H]3CN(CC4CCCC4)C[C@H]32)nc1.O=C(O)C(F)(F)F,-2.844%
2,COc1cc(CNC(C)Cn2cccn2)cc(Cl)c1OC.Cl (configuration not stated),86.44%
3,CC(C)N1CCCC(Cc2nccnc2Cl)CC1 (configuration not stated),83.32%
4,Cc1cc(CN2C[C@H]3CCC[C@@]3(COCc3csc(C)n3)C2)no1.O=C(O)C(F)(F)F,6.371%
5,CC(C)CN1CCC2(CC(C(=O)NCc3cccnc3)=NO2)C1 (configuration not stated),-7.517%
6,COCCN1C[C@H]2CCC[C@@H](CNc3ncccn3)[C@H]2C1.O=C(O)C(F)(F)F.O=C(O)C(F)(F)F,1.407%
7,CN1CCc2nc3c(c(N)c2C1)CCCN3C,105.5%
8,Nc1cc(-c2cccc3c2CCNC3)ncn1,9.212%
9,CCN(CCc1ccccc1)Cn1nc(C)c2c(C)onc2c1=O,9.974%
10,O=S1(=O)CCC(n2cc(C3=CCN(CCc4ccccc4)CC3)cn2)C1 (configuration not stated),-5.355%
11,O=S1(=O)N(c2ccccc2)C[C@@H](O)[C@]12CCNC2,103.1%
12,COCC(=O)N1C[C@@H]2OCCN(Cc3c(C)noc3C)[C@@H]2C1,-12.28%
13,COCCN1CC=C(c2cccc(OC)c2)CC1,-4.022%
14,CO[C@H]1COCCN(Cc2c[nH]c3ccccc23)C1,-3.317%
15,CC(C)CN1C(=O)C2(CCCC2)NC1c1cccnc1 (configuration not stated),-3.888%
16,Cc1noc(C)c1CN1C(=O)[C@H]2CC[C@@H]1CN(Cc1cscn1)C2,-52.5%
17,CN1C[C@H]2N(c3ncccn3)CCC[C@@]2(C(=O)NCC2CC2)C1.O=C(O)C(F)(F)F,104.5%
18,COc1ccc(CN2C[C@H]3CCC[C@@H](CN(C)C)[C@H]3C2)cn1.O=C(O)C(F)(F)F.O=C(O)C(F)(F)F,10.6%
19,O=C(O)C(F)(F)F.O=C(O)C(F)(F)F.O=C(O)C(F)(F)F.c1ccc(CN2CC[C@H]3[C@H]2CCN3c2ncccn2)nc1,-2.728%
20,COc1ccc(CN2C[C@H]3CN(c4cncnc4)C(=O)[C@H]3C2)cc1.O=C(O)C(F)(F)F,-6.592%
21,Cc1nc[nH]c1CN1C[C@@H]2OCCN(c3ncccn3)[C@@H]2C1.O=C(O)C(F)(F)F,-20.21%
22,CN(C)C(=O)CN1CC=C(c2cnn(Cc3ccccc3)c2)CC1,99.64%
23,COc1cc(CNC(C)Cn2cccn2)cc(OC)c1 (configuration not stated),102.9%
24,Cc1nc(O)cc(CNC(=O)CC[C@@H]2CCCN3CCCC[C@H]23)n1,-12.46%
25,Cc1cc(CN2C[C@H]3CCC[C@@]3(COCC3CCOCC3)C2)no1.O=C(O)C(F)(F)F,1.109%

row,SMILES,Percent Effect
1,CC(Cn1cccn1)NCC(=O)NC1CCOCC1 (configuration not stated),1.6%
2,O=C(O)C(F)(F)F.O=C(O)C(F)(F)F.O=C(O)C(F)(F)F.c1cc(CN2CCO[C@H]3[C@H](OCCN4CCCC4)CC[C@@H]32)ccn1,104.9%
3,COc1ncccc1CN1C[C@H]2CCN(c3ncccn3)C[C@H]2C1.O=C(O)C(F)(F)F,102%
4,COCCO[C@H]1COCCN(C2CCN(C)CC2)C1,-1.205%
5,NC1(c2nc(-c3ccccc3)cc(=O)[nH]2)CCCCC1,-11.2%
6,CN1[C@@H](C(=O)NCC2CC2)C[C@@H]2CN(c3ncccn3)C[C@@H]21,-3.694%
7,COc1ccccc1OCC(=O)N1CCN(Cc2noc(C)n2)CC1,5.502%
8,O=C(O)C(F)(F)F.c1cncc(CN2C[C@H]3CCC[C@@H](CNc4cnccn4)[C@H]3C2)c1,134.5%
9,O=C(O)C(F)(F)F.O=C(O)C(F)(F)F.O=C1CC2(CCN(CC3CC3)C2)CN1c1cccnc1 (configuration not stated),7.384%
10,Cc1ccc(N2C[C@@H]3CN(Cc4ccoc4)CCO[C@@H]3C2)nn1.O=C(O)C(F)(F)F.O=C(O)C(F)(F)F,-36.31%
11,c1ccc(CN2C[C@@H]3OCCN(c4cccnc4)[C@@H]3C2)nc1,-16.65%
12,CC(C)NC(=O)[C@H]1C[C@@H]2[C@@H](C1)OCCN2Cc1cccnc1.O=C(O)C(F)(F)F.O=C(O)C(F)(F)F,1.72%
13,CC(=O)N1CCOCC2(CN(Cc3ccccn3)CCO2)C1.O=C(O)C(F)(F)F.O=C(O)C(F)(F)F (configuration not stated),-7.165%
14,COc1ccc(CNC(C)Cn2cccn2)c(OC)c1OC.Cl (configuration not stated),98.57%
15,O=C(O)C(F)(F)F.c1cnc(NC[C@@H]2CCC[C@@H]3CN(Cc4cccnc4)C[C@@H]32)nc1,-1.894%
16,COc1cc(CNC(C)Cn2cccn2)cc2c1OCCO2.Cl (configuration not stated),99.62%
17,Cc1n[nH]c(C)c1CC(=O)N1CCN(C)C2(CCNC(=O)CC2)C1 (configuration not stated),2.016%
18,Cn1cnc(S(=O)(=O)N2C[C@H]3CN(Cc4cccnc4)C[C@H]3C2)c1.O=C(O)C(F)(F)F.O=C(O)C(F)(F)F.O=C(O)C(F)(F)F,-11.02%
19,O=C(O)C(F)(F)F.O=C(O)C(F)(F)F.c1cnc(N2CCO[C@H]3CN(Cc4ccsc4)C[C@H]32)nc1,14.83%
20,O[C@@]1(CNCCCNc2cccnc2)CCCN2CCCC[C@@H]21,3.199%
21,Cc1cc(N2CCCN3CCC[C@H]3C2)n2nc(C)c(C)c2n1,20.9%
22,Cn1cncc1CN1C[C@@H]2OCCN(c3ncccn3)[C@@H]2C1.O=C(O)C(F)(F)F,-0.0713%
23,Cc1cc(CN2C[C@@H]3COC[C@]3(CNC(=O)c3ccco3)C2)no1.O=C(O)C(F)(F)F,-9.998%
24,COc1cccc(Cn2cc(C3=CCN(CC(=O)N(C)C)CC3)cn2)c1,105.2%
25,CCc1cc(N2CCC(NC3CN4CCC3CC4)CC2)nc(N(C)C)n1 (configuration not stated),2.929%

row,SMILES,Percent Effect
1,CN1C(Cn2cccn2)C[C@@H]2CN(Cc3ccccn3)CC[C@@H]21.O=C(O)C(F)(F)F.O=C(O)C(F)(F)F.O=C(O)C(F)(F)F.O=C(O)C(F)(F)F (some centres not stated),100.1%
2,O=C(NC[C@]12COC[C@H]1CN(Cc1cccnc1)C2)C1CCC1.O=C(O)C(F)(F)F.O=C(O)C(F)(F)F,96.22%
3,O=C(O)C(F)(F)F.O=C(O)C(F)(F)F.c1cnc(N2CCO[C@H]3CN(CC4CC4)C[C@H]32)nc1,92.7%
4,Cc1nc(C)c(CC(=O)N2C[C@@H]3CC[C@H](C2)N(CC2CC2)C3)s1,5.812%
5,Cn1cc(CN2C[C@H]3CCC[C@@H](CNc4ncccn4)[C@H]3C2)cn1.O=C(O)C(F)(F)F,111.9%
6,CO[C@H]1CCN(c2ncc(F)cn2)[C@@H]2CN(Cc3ccco3)C[C@H]12.O=C(O)C(F)(F)F.O=C(O)C(F)(F)F,23.38%
7,CC(Cn1cccn1)NCc1nc(-c2cccs2)no1 (configuration not stated),-0.9937%
8,Cl.O=C(C1CC1)N1CC2(CCNCC2)C1,-2.925%
9,CC(C)N1CCCC(Cc2nccnc2Cl)C1 (configuration not stated),102.4%
10,CCN1CC2(CC1=O)CN(Cc1ccccn1)CCN(C(C)=O)C2.O=C(O)C(F)(F)F.O=C(O)C(F)(F)F (configuration not stated),108.4%
11,COc1cc(CNCC(O)c2ccc(C)cc2)cc2c1OCCO2.Cl (configuration not stated),4.109%
12,CN(C)C(=O)N1CCCC2(CCN(Cc3ccncc3)C2)C1 (configuration not stated),-11.09%
13,CC(C)CCN1C[C@@H]2OCCN(c3ncc(F)cn3)[C@@H]2C1.O=C(O)C(F)(F)F,92%
14,O=C1OCCC1N1CCN(C(=O)Cc2c[nH]c3ccccc23)CC1 (configuration not stated),5.817%
15,CC(C)CCN1CCC2(CNS(=O)(=O)c3cccnc3O2)C1 (configuration not stated),113.8%
16,COc1ccc(CC(=O)N2CCN(Cc3ccco3)C[C@@H]2C)cc1,137.5%
17,CNC(=O)CN1CCO[C@H]2CN(CC3CC3)C[C@H]21.O=C(O)C(F)(F)F.O=C(O)C(F)(F)F,7.624%
18,Cc1nc(CC(=O)N2CCN(CCOc3ccccc3)CC2)cs1,-7.543%
19,CCN1CCN(c2ccc(C(=O)NCCOC)cc2F)CC1,-17.47%
20,Cc1ccc(N2C[C@@H]3OCCN(Cc4c(C)noc4C)[C@@H]3C2)nn1,99.73%
21,COc1ncccc1CN1C[C@H]2CCN(C(C)C)C[C@H]2C1.O=C(O)C(F)(F)F.O=C(O)C(F)(F)F,108.8%
22,O=C(COc1ccc(F)cc1)N1CCCSCC1CN1CCOCC1 (configuration not stated),-0.3394%
